Laboratory results: PubChem BioAssay (NCATS)
Results filed as inconclusive are left out. A number with no mark means an inactive call. Calls of active or inactive are those of the source. The call rests on the fitted dose curve; in most records, active means well fitted curve in the direction sought with a large enough effect; inconclusive means small, poorly fitted or top-dose-only effect, or another doubt; inactive means no such curve, though single readings can be large; an effect the other way counts as inactive or inconclusive.

Test: Quantitative highthroughput screen to assess conditional lethalithy of NOMO1 cells grown in Human Plasma-Like Medium with dialyzed fetal bovine serum (HPLM+ds) (AID 1963878);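 further: 100% = DMSO wells and 0% = empty wells on each plate; nearly all actives have a fitted effect of over 35% in size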
Conditions: NOMO1 AML cells in HPLM+ds, CellTiter-Glo viability, 48 h; series mostly up to 45.8 µM; viability: at the top concentration
Method in brief: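 Each medium arm—HPLM with 10% dialyzed FBS, or RPMI1640 with 5 mM glucose and 10% untreated or dialyzed FBS—was screened against an 11-point, 3-fold compound titration for 48 h at 37 °C, with CellTiter-Glo luminescence as endpoint.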

Which “viability” value does the source give for `O=c1ccc2ccc(O)c(O)c2o1` here?
Its value is 108%.

Which “viability” value does the source give for `CC1CC2C3CCC4=CC(=O)C=C[C@]4(C)[C@@]3(F)[C@@H](O)C[C@]2(C)[C@@]1(O)C(=O)CO` (stereo partly drawn) here?
The value was 96.1%.

With `CC[C@H]1OC(=O)[C@H](C)[C@@H](O[C@H]2C[C@@](C)(OC)[C@@H](O)[C@H](C)O2)[C@H](C)[C@@H](O[C@@H]2O[C@H](C)C[C@H](N(C)C)[C@@H]2O)[C@](C)(O)C[C@@H](C)CN(C)[C@H](C)[C@@H](O)[C@]1(C)O` as the compound, how does the “viability” value read?
Its value is 71.9%.

With `CC(C)CN(C[C@H](O)[C@H](Cc1ccccc1)NC(=O)O[C@H]1CCOC1)S(=O)(=O)c1ccc(N)cc1` as the compound, how does the “viability” value read?
The value was 101%.

With `CC1(C)O[C@@H]2C[C@@H]3[C@H]4C[C@@H](F)C5=CC(=O)C=C[C@]5(C)[C@@]4(F)[C@@H](O)C[C@]3(C)[C@]2(C(=O)CO)O1` as the compound, how does the “viability” value read?
The value was 91.8%.

For `C[C@H]1C[C@@H]2[C@@H]([C@@H](O)C[C@@]3(C)[C@H]2CC[C@]3(O)C(=O)CO)[C@@]2(C)C=CC(=O)C=C12`, which “viability” value is on record?
The value was 101%.

Test: Cellular viability qHTS for adrenocortical cancer (ACC) cell line NCI-H295R (AID 1963990); further: nearly all actives have a fitted effect of over 60% in size; further: potency means the concentration at half of the fitted maximal effect;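 on activity change, negative = viability loss: 0% = DMSO only wells and -100% = full killing with cytotoxic reference compound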
Conditions: CellTiter-Glo ATP luminescence, 48 h; series mostly up to 46.1 µM; activity change, negative = viability loss: at the top concentration
Method in brief: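 Readout: CellTiter-Glo luminescence, 20 min RT. Exposure: 48 h, 37C/5% CO2. Cells: NCI-H295R, ITS-DMEM serum-free. Range: up to 46 uM. Analysis: 4PL fit, IC50 plus efficacy.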

Which “activity change, negative = viability loss” value does the source give for `COC1CC(C(=O)c2ccc3c(N)ncc(-c4ccc(-c5cnn(C)c5)cc4)c3n2)C1` (stereo not drawn) here?
Its value is -5.83%.

Which Potency does the source give for `Fc1ccc2[nH]ccc2c1-c1nc(N2CCOCC2)c2sc(CN3CCN(CC4CC4)CC3)cc2n1` here?
Its Potency is 31.6 µM (active).

Which Potency does the source give for `CC[C@]12CCCN3CCc4c(n(c5ccccc45)C(=O)C1)[C@@H]32` here?
Its Potency is 5.8 µM (active).

For `CC1=C(/C=C/C(C)=C/C=C/C(C)=C/C(=O)Nc2ccc(O)cc2)C(C)(C)CCC1`, which Potency is on record?
Its Potency is 4.61 µM (active).

Which “activity change, negative = viability loss” value does the source give for `CN1CCN(c2ccc(Nc3ncc4cc(C#N)c(=O)n(C5CCCC5)c4n3)cc2)CC1` here?
Its value is -16.4%.

With `O=c1cc(N2CCOCC2)oc2c(-c3ccc4c(c3)OCCO4)csc12` as the compound, how does the Potency read?
Its Potency is 2.51 µM (active).

Which “activity change, negative = viability loss” value does the source give for `CCOc1ccc2ccccc2c1C(=O)N[C@@H]1C(=O)N2[C@@H]1SC(C)(C)[C@@H]2C(=O)O` here?
Its value is -34.2%.

For `CCCCCCCCCCCCCCCCOP(=O)([O-])OCC[N+](C)(C)C`, which Potency is on record?
The Potency was 23.1 µM (active).

Which “activity change, negative = viability loss” value does the source give for `Cc1cccc(C)c1NC(=O)c1ccc(N)cc1` here?
Its value is -11.8%.

Which Potency does the source give for `CCCCCN=C(N)N/N=C/c1c[nH]c2ccc(OC)cc12` here?
The Potency was 23.1 µM (active).

Which Potency does the source give for `CN1CCC[C@@H]1CCO[C@](C)(c1ccccc1)c1ccc(Cl)cc1` here?
Its Potency is 20.6 µM (active).

Which Potency does the source give for `CC(C)[C@](O)(c1ccc2cc(OC(F)F)c(OC(F)F)cc2c1)c1cn[nH]n1` here?
Its Potency is 25.1 µM (active).

For `CC(=O)[C@H]1CC[C@H]2[C@@H]3C[C@H](C)C4=CC(=O)CC[C@]4(C)[C@H]3[C@@H](O)C[C@]12C`, which “activity change, negative = viability loss” value is on record?
Its value is -29%.

With `CN[C@@H](C)C(=O)N[C@H](C(=O)N1CCC[C@H]1C(=O)Nc1snnc1-c1ccccc1)C1CCCCC1` as the compound, how does the “activity change, negative = viability loss” value read?
Its value is -10.1%.

For `COc1cc2c(cc1OC)CN(C(=O)[C@H](C)N[C@@H](CCc1ccccc1)C(=O)O)[C@H](C(=O)O)C2`, which “activity change, negative = viability loss” value is on record?
Its value is -6.3%.

With `CCN(CC)CCNc1ccc(CO)c2sc3ccccc3c(=O)c12` as the compound, how does the Potency read?
The Potency was 1.03 µM (active).

Which “activity change, negative = viability loss” value does the source give for `O=c1cc(-c2ccccc2)oc2ccccc12` here?
Its value is -14.3% [at 92.7 µM].

For `CCN(C)S(=O)(=O)Nc1ccc(F)c(C(=O)c2c[nH]c3ncc(-c4cnc(C5CC5)nc4)cc23)c1F`, which Potency is on record?
The Potency was 28.2 µM (active).

With `CCNCCS(=O)(=O)NC[C@@]1(c2ccccc2)SC(NC(=O)C(C)(C)C)=NN1C(=O)C(C)(C)C` as the compound, how does the Potency read?
Its Potency is 0.316 µM (active).

For `COC(=O)C1=C(C)NC(C)=C(C(=O)OC(C)(C)CN(C)CCC(c2ccccc2)c2ccccc2)C1c1cccc([N+](=O)[O-])c1` (stereo not drawn), which Potency is on record?
The Potency was 20.6 µM (active).

With `O=C(NOCC(O)CO)c1ccc(F)c(F)c1Nc1ccc(I)cc1F` (stereo not drawn) as the compound, how does the “activity change, negative = viability loss” value read?
The value was -15.1%.

With `Cc1cccc(CC(=O)N2CCc3c2ccc(-c2cn(C)c4ncnc(N)c24)c3F)n1` as the compound, how does the “activity change, negative = viability loss” value read?
Its value is -7.81%.

With `CN1CCC(=C2c3ccccc3Sc3ccccc32)CC1` as the compound, how does the Potency read?
Its Potency is 8.2 µM (active).

For `CCC(=O)c1ccc2c(c1)N(CCCN(C)C)c1ccccc1S2`, which Potency is on record?
The Potency was 14.6 µM (active).

For `CC(=O)Oc1ccc2c(c1)CC[C@@H]1[C@@H]2CC[C@]2(C)[C@@H](O)CC[C@@H]12`, which Potency is on record?
The Potency was 18.4 µM (active).

For `CCOC(=O)[C@H](CCc1ccccc1)N[C@@H](C)C(=O)N1Cc2ccccc2C[C@H]1C(=O)O`, which Potency is on record?
Its Potency is 16.4 µM (active).

With `CC(=O)Nc1cc(Oc2ccc3c(nc(Nc4ccc(F)cc4F)n3C)c2C)ccn1` as the compound, how does the Potency read?
The Potency was 2.24 µM (active).
